Measured values: PubChem BioAssay (Tox21)
“And” between values parts separate entries of the source, which are not always exact repeats. Equal entries are not always repeated. Results filed as inconclusive are left out. Where a call stands in place of a potency, no number is given. Where a structure was tested more than once in an assay, its records may differ in their call. The source made the active and inactive calls. Unless noted, calls follow the shape of the dose curve; as a rule, active = well fitted curve in the direction sought with a large enough effect in the repeat runs; inconclusive = weak or mixed curves; inactive = no such curve, though single readings can be large; an effect the other way counts as inactive or inconclusive.

Key:
[1] = qHTS assay to identify small molecule antagonists of the retinoid acid receptor (RAR) signaling pathway - cell viability counter screen (AID 1159551); also: nearly all actives have a fitted effect of over 35% in size
Summary of the method: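 In this counter screen, the RARE-luciferase line C3RL4 was exposed for 6 h at 37 C and 5% CO2 to compounds with retinol at 1 uM final. Cellular ATP, read by luminescence, served as the viability measure.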

[2] = qHTS assay to identify small molecule antagonists of the retinoic acid receptor (RAR) signaling pathway (AID 1159552; also: nearly all actives have a fitted effect of over 50% in size)
Summary of the method: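 RARE-luc C3RL4 cells; cpds + 1 uM (final) retinol, 6 hr, 37 C/5% CO2; luciferase reagent, 30 min RT, luminescence readout. Inhibitors of retinol-driven signal scored.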

[3] = qHTS assay to identify small molecule antagonists of the estrogen related receptor (ERR) signaling pathway from Tox21 library - cell viability counter screen (AID 1224834); also: nearly all actives have a fitted effect of over 30% in size; also: potency is read from the fitted curve at half-maximal effect
Summary of the method: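 Counter screen run in ERR cells (2,000 cells/well): cells pre-incubated 6 h, then treated with compounds for 17.5 h at 37 C. Fluorescence was read 30 min after CellTiter-Fluor addition.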

[4] = qHTS assay to identify small molecule agonists of the constitutive androstane receptor (CAR) signaling pathway - cell viability counter screen (AID 1224836); also: nearly all actives have a fitted effect of over 45% in size
Summary of the method: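 HepG2 cells stably carrying hCAR and a CYP2B6-2.2kb reporter were plated 4 h, then given compounds at 15 concentrations plus PK11195 (final 0.75 uM). After 23 h at 37 C, viability was read by CellTiter-Fluor fluorescence.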

[5] = qHTS assay to identify small molecule antagonists of the constitutive androstane receptor (CAR) signaling pathway - cell viability counter screen (AID 1224837); also: nearly all actives have a fitted effect of over 45% in size
Summary of the method: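 CITCO at 50 nM final was added alongside compounds (15 concentrations) to double-stable hCAR/CYP2B6-2.2kb HepG2 cells. Following 23 hr at 37 C, cell viability was quantified by CellTiter-Fluor fluorescence intensity.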

[6] = qHTS assay to identify small molecule antagonists of the estrogen related receptor signaling pathway with the pleiotropic PPARgamma coactivator (PGC) from Tox21 10K library - cell viability counter screen (AID 1224840; active = well fitted cell-killing curve with a large enough effect in the repeat runs, not every such curve was filed as active; also: nearly all actives have a fitted effect of over 40% in size; also: potency is read from the fitted curve at half-maximal effect)
Summary of the method: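 Readout: fluorescence intensity from CellTiter-Fluor after 30 min at 37 C/5% CO2. Preceded by 17.5 h treatment of PGC/ERR cells with DMSO-dissolved compounds, added 6 h post-seeding.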

[7] = qHTS assay to identify small molecule antagonists of the estrogen related receptor signaling pathway with the pleiotropic PPARgamma coactivator (PGC) from Tox21 10K library (AID 1224841; call rule not given here; also: actives are mostly falling curves and most rising ones were filed inactive; nearly all actives have a fitted effect of over 50% in size; also: potency is read from the fitted curve at half-maximal effect)
Summary of the method: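 One-Glo luminescence, measured after half an hour at room temperature, quantified reporter output of PGC/ERR cells. These had been plated at 2,000 per well, incubated 6 h, dosed with compounds in DMSO, then kept 18 h at 37 C.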

[8] = qHTS assay to identify small molecule agonists of the estrogen related receptor signaling pathway with the pleiotropic PPARgamma coactivator (PGC) from Tox21 10K library (AID 1224842); also: nearly all actives have a fitted effect of over 15% in size
Summary of the method: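 PGC/ERR reporter cell line, 2,000 cells per well, incubated 6 h at 37 C before 23 nL compound in DMSO was added. After 18 h at 37 C, One-Glo luminescence read following 30 min at room temperature.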

[9] = qHTS assay to identify small molecule agonists of the hypoxia (HIF-1) signaling pathway - cell viability counter screen (AID 1224844; calls by dose curve; also: nearly all actives have a fitted effect of over 50% in size)
Summary of the method: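 In this counter screen, HRE-bla ME-180 cell viability after 17 hrs of compound exposure at 37C was read by CellTiter-Glo luminescence, multiplexed with the beta-lactamase reporter measurement.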

[10] = target: Nuclear receptor subfamily 1 group I member 3 (Homo sapiens) (UniProt Q14994); test: qHTS assay to identify small molecule antagonists of the constitutive androstane receptor (CAR) signaling pathway (AID 1224838); also: nearly all actives have a fitted effect of over 40% in size
Nuclear receptor subfamily 1 group I member 3 (Homo sapiens), sequence (Q14994 whole entry, looked up): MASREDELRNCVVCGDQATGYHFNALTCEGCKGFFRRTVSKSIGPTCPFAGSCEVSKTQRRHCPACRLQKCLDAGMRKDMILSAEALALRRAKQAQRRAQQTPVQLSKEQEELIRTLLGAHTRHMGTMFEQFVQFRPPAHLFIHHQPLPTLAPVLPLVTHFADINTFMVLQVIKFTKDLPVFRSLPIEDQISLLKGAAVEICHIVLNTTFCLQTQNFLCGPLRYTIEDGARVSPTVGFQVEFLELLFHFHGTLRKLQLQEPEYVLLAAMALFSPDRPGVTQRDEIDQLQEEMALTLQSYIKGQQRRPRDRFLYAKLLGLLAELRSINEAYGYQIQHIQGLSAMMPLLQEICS
Summary of the method: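 Inhibition of CITCO-driven (50 nM final) CYP2B6 reporter expression is measured in HepG2 cells stably carrying hCAR. Fifteen compound concentrations are applied for 24 h at 37 C, followed by luciferase luminescence.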

[11] = target: Nuclear receptor subfamily 1 group I member 3 (Homo sapiens) (UniProt Q14994); test: qHTS assay to identify small molecule agonists of the constitutive androstane receptor (CAR) signaling pathway (AID 1224839); also: nearly all actives have a fitted effect of over 15% in size; also: potency is read from the fitted curve at half-maximal effect
Summary of the method: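 HepG2 cells stably expressing hCAR and a CYP2B6-2.2kb luciferase reporter were treated with compounds at 15 concentrations plus 0.75 uM PK11195 (final) for 24 h at 37 C; luminescence was read after ONE-Glo addition.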

[12] = target: Thyrotropin receptor (Homo sapiens) (UniProt P16473); test: qHTS assay to identify small molecule agonists of the thyroid stimulating hormone receptor (TSHR) signaling pathway (AID 1224843; calls by dose curve; also: nearly all actives have a fitted effect of over 45% in size)
Thyrotropin receptor (Homo sapiens), sequence (P16473 whole entry, looked up): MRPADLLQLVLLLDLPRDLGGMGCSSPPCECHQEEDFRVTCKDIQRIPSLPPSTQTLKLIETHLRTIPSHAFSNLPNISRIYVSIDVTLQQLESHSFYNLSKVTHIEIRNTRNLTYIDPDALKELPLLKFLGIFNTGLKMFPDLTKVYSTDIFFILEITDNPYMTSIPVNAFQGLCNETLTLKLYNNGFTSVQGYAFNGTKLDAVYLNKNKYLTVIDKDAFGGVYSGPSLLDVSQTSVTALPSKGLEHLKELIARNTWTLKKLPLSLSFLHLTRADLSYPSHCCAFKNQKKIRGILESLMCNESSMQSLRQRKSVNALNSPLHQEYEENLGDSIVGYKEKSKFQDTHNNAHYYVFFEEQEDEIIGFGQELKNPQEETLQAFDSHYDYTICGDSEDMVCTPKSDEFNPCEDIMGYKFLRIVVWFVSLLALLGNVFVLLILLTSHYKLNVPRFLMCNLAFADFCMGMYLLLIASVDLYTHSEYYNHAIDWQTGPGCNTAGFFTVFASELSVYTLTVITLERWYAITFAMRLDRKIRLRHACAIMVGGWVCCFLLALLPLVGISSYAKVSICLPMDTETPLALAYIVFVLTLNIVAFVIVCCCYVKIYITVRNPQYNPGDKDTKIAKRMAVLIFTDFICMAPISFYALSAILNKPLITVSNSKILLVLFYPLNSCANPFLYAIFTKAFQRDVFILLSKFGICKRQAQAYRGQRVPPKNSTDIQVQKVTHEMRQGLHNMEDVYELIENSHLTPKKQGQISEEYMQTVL
Summary of the method: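 Agonist-mode screen: TSHR HEK293 cells received test chemicals for half an hour at room temperature, then HTRF cAMP detection reagents for one hour prior to fluorescence measurement. Each chemical ran as a 15-concentration series, triplicated.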

[13] = target: Luciferin 4-monooxygenase (Photinus pyralis) (UniProt P08659); test: qHTS assay to identify small molecule inhibitors of firefly luciferase (AID 1224835); also: nearly all actives have a fitted effect of over 25% in size
Luciferin 4-monooxygenase (Photinus pyralis), sequence (P08659 whole entry, looked up): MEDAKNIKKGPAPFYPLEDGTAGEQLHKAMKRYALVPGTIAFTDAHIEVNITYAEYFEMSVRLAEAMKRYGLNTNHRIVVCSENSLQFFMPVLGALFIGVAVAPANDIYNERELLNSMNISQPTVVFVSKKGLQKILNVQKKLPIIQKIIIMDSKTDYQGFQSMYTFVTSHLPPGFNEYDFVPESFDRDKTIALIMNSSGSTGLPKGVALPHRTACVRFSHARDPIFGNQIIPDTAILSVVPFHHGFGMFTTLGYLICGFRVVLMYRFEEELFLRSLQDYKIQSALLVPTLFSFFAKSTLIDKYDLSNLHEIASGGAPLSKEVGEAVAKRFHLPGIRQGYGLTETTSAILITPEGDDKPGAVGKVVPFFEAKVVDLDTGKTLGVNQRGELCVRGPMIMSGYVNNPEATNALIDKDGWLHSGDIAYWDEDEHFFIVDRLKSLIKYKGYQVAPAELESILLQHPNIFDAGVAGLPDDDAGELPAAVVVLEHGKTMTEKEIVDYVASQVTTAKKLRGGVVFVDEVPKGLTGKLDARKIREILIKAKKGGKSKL
Summary of the method: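 Biochemical qHTS: compounds run as interplate titrations against purified firefly enzyme, with D-luciferin and ATP each at its KM concentration. Light output recorded by CCD imaging.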

[14] = qHTS assay to identify small molecule antagonists of the estrogen related receptor signaling pathway with the pleiotropic PPARgamma coactivator (PGC) cell viability counter screen (AID 1224822)
Summary of the method: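 17.5 h compound treatment of PGC/ERR cells at 37 C; readout CellTiter-Fluor fluorescence; run alongside the PGC/ERR antagonist screen to flag cytotoxic compounds.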

[15] = qHTS assay to identify small molecule antagonists of the estrogen related receptor (ERR) signaling pathway - cell viability counter screen (AID 1224818)
Summary of the method: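 Viability of ERR cells, CellTiter-Fluor fluorescence; 17.5 h compound exposure at 37 C, DMSO vehicle; 30 min reagent incubation at 37 C/5% CO2.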

[16] = qHTS assay to identify small molecule agonists of the retinoic acid receptor (RAR) signaling pathway (AID 1159553); conditions: C3RL4 RARE luciferase reporter, agonist, 6 h
Summary of the method: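 In this cell-based screen, 1,000 C3RL4 cells per well were cultured overnight, dosed with test chemicals in DMSO for 6 hr, and assessed for RARE luciferase luminescence.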

Row | Structure (SMILES) | Potency [1] | Potency [2] | Potency [3] | Potency [4] | Potency [5] | Potency [6] | Potency [7] | Potency [8] | Potency [9] | Potency [10] | Potency [11] | Potency [12] | Potency [13] | Potency [14] | outcome [15] | activation ([16]; activation: at 73.3 µM (top of the series) unless noted) | activation ([16]; at 73.3 µM (top of the series))
1 | OCCOCCOCCOCCOCCO | inactive | inactive | inactive | inactive | inactive | inactive | inactive | inactive | inactive |  |  |  |  |  |  |  | 
2 | CC(=O)OCc1ccc2c(c1)OCO2 | inactive |  | inactive | inactive | inactive | inactive | inactive | inactive | inactive | inactive | inactive | inactive |  |  |  |  | 
3 | CC/C=C(\C(=O)N[C@@H]1C(=O)N2C(C(=O)OCOC(=O)C(C)(C)C)=C(COC(N)=O)CS[C@H]12)c1csc(N)n1 | inactive | inactive | inactive | inactive | inactive | inactive |  |  | inactive | inactive | inactive |  | inactive |  |  |  | 
4 | O=c1c(O)c(-c2ccc(O)c(O)c2)oc2cc(O)cc(O)c12 | inactive |  | 43.6 µM (active) and 27.3 µM (active) and inactive | inactive |  | inactive and 24.3 µM (active) |  |  | inactive | inactive | 54.5 µM (active) and inactive |  |  | inactive |  |  | 
5 | Clc1cccc(Cl)c1NC1=NCCN1 | inactive |  | inactive | inactive | inactive | inactive |  |  | inactive | inactive | inactive | inactive |  | inactive | inactive |  | 
6 | O=C(c1ccccc1)c1ccc(O)c(O)c1O | inactive | inactive | 49 µM (active) | inactive | inactive | inactive | inactive | inactive |  |  |  | inactive |  |  |  |  | 
7 | N[C@@H](Cc1cc(I)c(Oc2ccc(O)c(I)c2)c(I)c1)C(=O)O | inactive |  | inactive | inactive | inactive | inactive |  |  | inactive |  | inactive and 56.7 µM (active) | inactive |  |  |  |  | 
8 | CN1CCCC1=O |  | inactive | inactive | inactive | inactive | inactive |  |  | inactive |  |  |  | inactive |  |  | -0.377% [at 94.8 µM] (active) | 0.131% (inactive)
9 | Nc1cccc(N)n1 | inactive | inactive | inactive | inactive | inactive | inactive |  |  | inactive | inactive | inactive |  | inactive |  |  |  | 
10 | COc1ccc2cc3[n+](cc2c1OC)CCc1cc2c(cc1-3)OCO2 | inactive | inactive | 27.5 µM (active) | inactive | inactive | inactive | 3.88 µM (active) and 7.5 µM (active) | inactive | inactive | inactive | inactive |  |  |  |  |  | 
11 | CCn1cc(C(=O)O)c(=O)c2cc3c(cc21)OCO3 | inactive |  | inactive | inactive | inactive | inactive |  |  | inactive |  |  |  | inactive | inactive | inactive |  | 
12 | C=CC(=O)NCOCCCC | inactive | inactive | inactive | inactive | inactive | inactive |  |  | inactive | inactive | inactive |  | inactive |  |  |  | 
13 | CCCCC(CC)COC(=O)c1ccc(C(=O)OCC(CC)CCCC)cc1 (stereo not given) | inactive | inactive | inactive | inactive | inactive | inactive | inactive | inactive | inactive |  |  |  | inactive |  |  |  | 
